# PubChem BioAssay (NCI)
# The panel holds about 79,000 compounds, 15% with a hit somewhere; the sample as a whole holds those more often. Values without a mark were called inactive. The source made the active and inactive calls. Rule as the data show it: active = growth inhibition above about 70%; inactive = the rest.
# Assay: NCI Yeast Anticancer Drug Screen. Data for the sgs1 mgt1 strain (AID 161);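 also: 0% = growth of cultures given vehicle only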
# Details: S. cerevisiae sgs1 mgt1 strain, at 50.0 µM, stronger effect = higher value
# Summary of the method: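 Compounds are added to genetically altered yeast, and growth is compared with cultures given vehicle alone to give percent inhibition.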
row,SMILES,growth inhibition
1,Nc1ccc2c(c1)Oc1ccc(N)cc1O2,0.7%
2,CCCCOP(O)(=S)OCCCC.[Y],4.2%
3,COc1c(O)cc2c(c1OC)-c1ccc(SC)c(=O)cc1C(NC(C)=O)CC2 (stereo not given),4.95%
4,C1=C[N-]c2c3c(ccc2=C1)=CC=C[N-]3.C1=C[N-]c2c3c(ccc2=C1)=CC=C[N-]3.C1=C[N-]c2c3c(ccc2=C1)=CC=C[N-]3.[Co+3].[O-][Cl+3]([O-])([O-])O,-22.8%
5,ClCc1nc(-c2ccco2)no1,20.6%
6,CCCCCCCCCCCCCCCC(=O)OCC1OC(OC)C2NP(=O)(N(CCCl)CCCl)OC1C2O (stereo not given),-40.4%
7,BrP(Br)(c1ccccc1)(c1ccccc1)c1ccccc1,17.1%
8,CCCCCSP(SCCCCC)c1ccccc1,79.5% (active)
9,CN=NNc1nc[nH]c1C(N)=O,25.2%
10,ClCCN(CCCN(CCCl)c1ccccc1)c1ccccc1,32.5%
11,CCOC(=O)N[N+]12CCN(CC1)CC2,1.95%
12,CC(O)C[As](=O)(O)c1cccc(Cl)c1 (stereo not given),10.3%
13,CC1(C)OC2OCCC(N=[N+]=[N-])C2O1 (stereo not given),-0.95%
14,CC(=O)Nc1cccc([As+](C)(C)C)c1,-2.8%
15,O=C(CC(=O)c1ccccc1)c1ccccc1.O=C(CC(=O)c1ccccc1)c1ccccc1.[Pd],6.7%
16,COc1ccc2[se]c(C)nc2c1,5.3%
17,CC[O-].CC[O-].O=C([CH-]C(=O)c1ccccc1)c1ccccc1.O=C([CH-]C(=O)c1ccccc1)c1ccccc1.[Ti+4],29.1%
18,Oc1cccc(-c2ccccc2)c1,20.3%
19,CN1CCC(O)(c2ccccc2)C(C(O)c2ccccc2)C1 (stereo not given),17.9%
20,COc1cc2c(c(OC)c1OC)-c1ccc(SC)c(=O)cc1[C@@H](NC(C)=O)CC2,-19.1%

row,SMILES,growth inhibition
1,O=C(CC(=O)c1ccccc1)c1ccccc1.[Tl],97.5% (active)
2,C1CC[N-]CC1.C1CC[N-]CC1.[Cl][Pt+2]([Cl])([Cl])[Cl],7.8%
3,NC(=O)c1cccc([As]=O)c1 (stereo not given),13.8%
4,COc1cccc(C2CC(=O)c3cccn32)c1 (stereo not given),-4.7%
5,CC(=O)c1ccc(Br)cc1,-0.65%
6,O=C1Nc2ccccc2C12CNCS2 (stereo not given),-8.6%
7,Cc1cccc(CCl)c1,-23.3%
8,O=C1NC(=S)NC(=O)C1=Cc1ccc2ccccc2n1,1.55%
9,Clc1cccc(Cl)c1C(Cl)Cl,-3.15%
10,O=N[O-].O=N[O-].[Co].[NH-]CC[N-]CCO.[NH-]CC[N-]CCO,17.1%
11,CCOP(O)OCC,-5.25%
12,CCC1(c2ccc(C)cc2)C(=O)NC(=S)NC1=O,17.2%
13,N#CN,22.1%
14,OC[C@@H](O)[C@@H](O)CO,-12.1%
15,Cc1ccc(S(=O)(=O)OC2CN3CCC2CC3)cc1 (stereo not given),42.7%
16,O=S(c1ccc(Cl)cc1)c1ccc(Cl)cc1,33.5%
17,O=C([CH-]C(=O)c1ccccc1)c1ccccc1.[CH2-]C.[CH2-]C.[Tl+3],37.2%
18,NC(=O)C(N)C(F)c1ccccc1 (stereo not given),-16.4%
19,CC([NH-])C[NH-].CC([NH-])C[NH-].[Cl-].[Cl-].[Co+3].[O-][Cl+3]([O-])([O-])O (stereo not given),40.5%
20,Clc1cccc2nncc(N3CC3)c12,-17.2%

# Assay: NCI Yeast Anticancer Drug Screen. Data for the cln2 rad14 strain (AID 165);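 also: 0% = growth equal to vehicle treated cultures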
# Details: S. cerevisiae cln2 rad14 strain, at 50.0 µM, stronger effect = higher value
# Summary of the method: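 Readout is yeast growth inhibition versus vehicle-treated controls, using a strain with cln2 and rad14 alterations exposed to compound.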
row,SMILES,growth inhibition [%]
1,COc1cccc(C2CC(=O)c3cccn32)c1 (stereo not given),21.3
2,O=C1Nc2ccccc2C12CNCS2 (stereo not given),-23.4
3,O=N[O-].O=N[O-].[Co].[NH-]CC[N-]CCO.[NH-]CC[N-]CCO,14.9

# Assay: NCI Yeast Anticancer Drug Screen. Data for the bub3 strain (AID 167)
# Details: S. cerevisiae bub3 mutant strain, at 50.0 µM, stronger effect = higher value
# Summary of the method: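 Readout: yeast growth inhibition, expressed relative to vehicle-only wells. The test organism is a mutant strain from a panel with lesions in DNA repair or checkpoint genes.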
row,SMILES,growth inhibition
1,Nc1ccc2c(c1)Oc1ccc(N)cc1O2,-6.2%
2,CCCCOP(O)(=S)OCCCC.[Y],-8.6%
3,COc1c(O)cc2c(c1OC)-c1ccc(SC)c(=O)cc1C(NC(C)=O)CC2 (stereo not given),1.95%
4,C1=C[N-]c2c3c(ccc2=C1)=CC=C[N-]3.C1=C[N-]c2c3c(ccc2=C1)=CC=C[N-]3.C1=C[N-]c2c3c(ccc2=C1)=CC=C[N-]3.[Co+3].[O-][Cl+3]([O-])([O-])O,-1.15%
5,ClCc1nc(-c2ccco2)no1,4.55%
6,CCCCCCCCCCCCCCCC(=O)OCC1OC(OC)C2NP(=O)(N(CCCl)CCCl)OC1C2O (stereo not given),66.7%
7,BrP(Br)(c1ccccc1)(c1ccccc1)c1ccccc1,10.7%
8,CCCCCSP(SCCCCC)c1ccccc1,40.4%
9,CN=NNc1nc[nH]c1C(N)=O,3.85%
10,ClCCN(CCCN(CCCl)c1ccccc1)c1ccccc1,-5.1%
11,CCOC(=O)N[N+]12CCN(CC1)CC2,-1.2%
12,CC(O)C[As](=O)(O)c1cccc(Cl)c1 (stereo not given),37.5%
13,CC1(C)OC2OCCC(N=[N+]=[N-])C2O1 (stereo not given),-0.75%
14,CC(=O)Nc1cccc([As+](C)(C)C)c1,-3.35%
15,O=C(CC(=O)c1ccccc1)c1ccccc1.O=C(CC(=O)c1ccccc1)c1ccccc1.[Pd],6.05%
16,COc1ccc2[se]c(C)nc2c1,-17.3%
17,CC[O-].CC[O-].O=C([CH-]C(=O)c1ccccc1)c1ccccc1.O=C([CH-]C(=O)c1ccccc1)c1ccccc1.[Ti+4],52.7%
18,Oc1cccc(-c2ccccc2)c1,30.1%
19,CN1CCC(O)(c2ccccc2)C(C(O)c2ccccc2)C1 (stereo not given),-23.9%

row,SMILES,growth inhibition
1,COc1cc2c(c(OC)c1OC)-c1ccc(SC)c(=O)cc1[C@@H](NC(C)=O)CC2,-27.4%
2,O=C(CC(=O)c1ccccc1)c1ccccc1.[Tl],88.7% (active)
3,C1CC[N-]CC1.C1CC[N-]CC1.[Cl][Pt+2]([Cl])([Cl])[Cl],-0.8%
4,NC(=O)c1cccc([As]=O)c1 (stereo not given),0.85%
5,CC(=O)c1ccc(Br)cc1,5.75%
6,Cc1cccc(CCl)c1,-40.9%
7,O=C1NC(=S)NC(=O)C1=Cc1ccc2ccccc2n1,-6.35%
8,Clc1cccc(Cl)c1C(Cl)Cl,-6.65%
9,CCOP(O)OCC,-5.2%
10,CCC1(c2ccc(C)cc2)C(=O)NC(=S)NC1=O,14%
11,N#CN,-13.2%
12,OC[C@@H](O)[C@@H](O)CO,-5.55%
13,Cc1ccc(S(=O)(=O)OC2CN3CCC2CC3)cc1 (stereo not given),38.4%
14,O=S(c1ccc(Cl)cc1)c1ccc(Cl)cc1,13.6%
15,O=C([CH-]C(=O)c1ccccc1)c1ccccc1.[CH2-]C.[CH2-]C.[Tl+3],60.1%
16,NC(=O)C(N)C(F)c1ccccc1 (stereo not given),-11.7%
17,CC([NH-])C[NH-].CC([NH-])C[NH-].[Cl-].[Cl-].[Co+3].[O-][Cl+3]([O-])([O-])O (stereo not given),16.9%
18,Clc1cccc2nncc(N3CC3)c12,-9.05%
